Screening results (PubChem)
H9c2 TAG inh = inhibitors of triacylglycerol accumulation | H9c2 cells, Nile Red lipid (TAG) fluorescence; cells loaded with 200 µM oleic acid | 230,000 compounds, 0.66% hits | inhibition, % at 12.5 µM;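 active = pattern-corrected inhibition of lipid staining of at least 50% with the nuclear-stain viability signal not falling by more than 50%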
PfGluPho inh = PfG6PD (Plasmodium falciparum) enzyme inhibition. PfGluPho enzyme, NADPH resazurin-diaphorase fluorescence. inhibition, % at 20 µM. 350,000 compounds, 0.78% hits;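 active = inhibition reaching at least a set limit at 20 µM in the primary screen, cut at about 59% in these data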
H9c2 protect = protects H9c2 cardiomyocytes from peroxide injury. H2O2 injury protection, ATPLite, 2 h. protection from H2O2 cell death, % at 20 µM. 360,000 compounds, 0.63% hits;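 active = compounds giving at least 50% protection of heart cells from peroxide-induced death in the single-dose screen, raw or plate-pattern-corrected value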
NadD block = blocks S. aureus nicotinate mononucleotide adenylyltransferase; purified NadD enzyme, colorimetric absorbance read-out; inhibition, % at 20 µM; 360,000 compounds, 0.78% hits; in the data active = inhibition above about 26%
A3G deaminase = blocks human APOBEC3G single-stranded DNA deamination; inhibition, % at 20 µM; 330,000 compounds, 0.28% hits; recombinant A3G, ssDNA deamination FAM/TAMRA fluorescence; Q9HC16;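 active = inhibition of at least 40% at 20 µM, with no more than 30% in the related APOBEC3A deaminase screen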
Target sequence (Q9HC16 whole entry, looked up): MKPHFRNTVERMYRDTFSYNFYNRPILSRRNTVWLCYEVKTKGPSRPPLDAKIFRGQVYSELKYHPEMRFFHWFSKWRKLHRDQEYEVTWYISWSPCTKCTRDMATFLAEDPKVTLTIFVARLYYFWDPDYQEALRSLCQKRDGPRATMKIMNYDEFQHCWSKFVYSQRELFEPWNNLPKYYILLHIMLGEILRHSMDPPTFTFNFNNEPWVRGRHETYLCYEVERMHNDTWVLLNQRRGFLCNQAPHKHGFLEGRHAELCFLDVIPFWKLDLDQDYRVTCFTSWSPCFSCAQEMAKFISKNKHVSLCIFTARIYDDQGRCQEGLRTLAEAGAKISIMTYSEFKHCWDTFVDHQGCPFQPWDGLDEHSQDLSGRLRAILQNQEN
APOBEC3A inh = inhibitors of human APOBEC3A DNA deaminase | AID 493011 | inhibition, % at 20 µM | recombinant A3A, FAM/TAMRA ssDNA deamination fluorescence | 330,000 compounds, 0.41% hits;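 active = at least 40% inhibition at 20 µM here, with at most 30% in a related deaminase screen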
Target sequence (P31941 whole entry, looked up): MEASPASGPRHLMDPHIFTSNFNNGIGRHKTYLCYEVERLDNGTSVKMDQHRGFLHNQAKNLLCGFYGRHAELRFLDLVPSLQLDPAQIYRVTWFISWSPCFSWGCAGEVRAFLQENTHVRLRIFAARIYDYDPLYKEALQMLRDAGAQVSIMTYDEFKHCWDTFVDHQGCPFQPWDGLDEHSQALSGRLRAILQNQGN
PfG6PD confirm = PfG6PD inhibition, single-dose confirmed; shares compounds with PfGluPho inh; recombinant PfGluPho, NADPH-diaphorase-resazurin fluorescence; inhibition, % at 20 µM; 2,400 compounds, 34% hits;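 active = inhibition of at least 50% at 20 µM in any single replicate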
Diaph ctr 10uM = counter-screen for P. falciparum G6PD inhibitors: diaphorase inhibitors, oxidizers; AID 504862; inhibition, % at 20 µM; diaphorase-coupled resazurin reduction, fluorescence, NADPH 10 uM; 820 compounds, 39% hits; shares compounds with PfGluPho inh;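 active = average inhibition reaching 50% or more with the compound at 20 µM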;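 note: resorufin red fluorescence formed as diaphorase reduces resazurin using NADPH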
Diaphorase 30uM = inhibits diaphorase or oxidizes, flagging false PfG6PD hits; shares compounds with PfGluPho inh; Diaphorase/resazurin coupled assay, resorufin fluorescence, 30 uM NADPH; inhibition, % at 20 µM; 820 compounds, 29% hits; AID 504863;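 active = inhibition averaging 50% or more, tested at 20 µM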
Of the large screens only hits and unclear results are named; the others gave an inactive call (follow-up assays come after a bar, where shown). Compounds with a hit are over-represented: about 2.9% of the library has one in this group of screens.

CCCOc1ccc(/C=C/C(=O)Nc2ccc([N+](=O)[O-])cc2)cc1	none
Cc1ccc(O)c(NC2=C(Cl)C(=O)N(Cc3ccccc3)C2=O)c1	PfGluPho inh 85 (no result: A3G deaminase, APOBEC3A inh) | PfG6PD confirm inactive
CSc1cccc(NC(=S)NCCCN2CCN(c3ccc(F)cc3)CC2)c1	none
COc1c(C)cccc1C(=O)Nc1ccc(N2CCOCC2)c(Cl)c1	PfGluPho inh 68 | PfG6PD confirm inactive
Cc1cc2nc3ccc(N(C)C)cc3nc2cc1N	PfGluPho inh 79 | PfG6PD confirm inactive
CC(C)N(C)C1=CC(=O)C(N(C)C(C)C)=CC1=O	PfGluPho inh 67 (no result: A3G deaminase, APOBEC3A inh) | PfG6PD confirm inactive
Cn1cnnc1SCc1ccc(C(=O)N=Nc2c(O)n(C)c3ccccc23)cc1	none (no result: H9c2 TAG inh)
Cc1cc(Nc2ccc(Cl)cc2)nc(N)n1	PfGluPho inh 63 (no result: H9c2 TAG inh) | PfG6PD confirm inactive
N#CC(=C=[N-])C1=C(C#N)C(c2ccccc2F)C([n+]2ccccc2)C(O)(C2CC2)N1 (stereo unspecified)	none (no result: H9c2 TAG inh)
COc1cccc(NS(=O)(=O)c2ccc3c(c2)C2C=CCC2C(c2ccc(C(=O)O)cc2)N3)c1 (stereo unspecified)	none (no result: H9c2 TAG inh, A3G deaminase, APOBEC3A inh)
CCCCCCCCN1C(=O)[C@H](CC(=O)NCCc2ccccc2OC)C[C@@]2(C(=O)OCC)CCCC=C12	none (no result: H9c2 TAG inh, PfGluPho inh, H9c2 protect, A3G deaminase, APOBEC3A inh)
CC(=O)Nc1cccc(-c2ccnc3c2CC(C)(C(=O)Nc2cccc(C(C)=O)c2)O3)c1 (stereo unspecified)	none (no result: PfGluPho inh, A3G deaminase, APOBEC3A inh)
O=C(CSc1nc(-c2ccco2)cc(C(F)(F)F)n1)NCCN1CCOCC1	none (no result: H9c2 TAG inh)
Cc1oc2c(c1C(=O)c1ccccc1)C(=O)C(=O)c1ccccc1-2	PfGluPho inh 108 | PfG6PD confirm 101 | Diaph ctr 10uM 90 | Diaphorase 30uM 91
CN1CCN(C(=S)c2ccc(N(C)C)cc2)CC1	none (no result: H9c2 TAG inh)
CCc1ccc(S(=O)(=O)/N=C2\C=C(Nc3cccc(C(=O)O)c3)C(=O)c3ccccc32)cc1	PfGluPho inh 61 (no result: H9c2 TAG inh) | PfG6PD confirm inactive
COC(=O)Cn1c(=O)c(C(=O)CCl)c(N)n(Cc2ccccc2)c1=O	none
Cc1ccc(-n2c(C)n[nH]c2=S)cc1	none (no result: A3G deaminase, APOBEC3A inh)
CN1CCN(C(=S)c2ccc(Br)cc2)CC1	PfGluPho inh 59 | PfG6PD confirm 61 | Diaph ctr 10uM inactive | Diaphorase 30uM inactive
O=c1ccn(-c2cccc(C(F)(F)F)c2)nc1-c1ccn(-c2ccccc2F)n1	PfGluPho inh 104 (no result: H9c2 TAG inh) | PfG6PD confirm 102 | Diaph ctr 10uM 97 | Diaphorase 30uM 78
O=[N+]([O-])c1ccc(Cl)c(S(=O)(=O)Nc2cccc(S(=O)(=O)NC3=NCCC3)c2)c1	PfGluPho inh 66.7 | PfG6PD confirm inactive
O=C1C(=O)c2c(C(=O)c3ccccc3)coc2-c2ccccc21	PfGluPho inh 117 (no result: H9c2 TAG inh) | PfG6PD confirm 107 | Diaph ctr 10uM 94 | Diaphorase 30uM 100
O=c1c(Br)ccc(Br)cc1Br	H9c2 TAG inh 98.8, PfGluPho inh 65.8 (no result: A3G deaminase, APOBEC3A inh) | PfG6PD confirm inactive
Cc1ccc(-c2c(C(=O)N/N=C/c3cccs3)nnn2-c2nonc2N)cc1	PfGluPho inh 80.7 (no result: H9c2 TAG inh) | PfG6PD confirm 69.4 | Diaph ctr 10uM 61.1 | Diaphorase 30uM inactive
CC1=NC(=O)C(N=Nc2ccccc2)N1c1ccccc1 (stereo unspecified)	none
Cc1ccc2nc(-c3ccc(-c4ccccn4)s3)cn2c1	PfGluPho inh 64.6 | PfG6PD confirm inactive
O=C(c1cc(-c2ccc(Cl)cc2)n(-c2cc(Cl)ccc2Cl)n1)N1CCOCC1	PfGluPho inh 77.9 (no result: H9c2 TAG inh) | PfG6PD confirm inactive
O=C(OCC(=O)N1N=C(c2ccc(Cl)cc2)CC1c1ccco1)c1ccco1 (stereo unspecified)	none
CCN(CC)S(=O)(=O)c1cccc(NC2=NCCCCC2)c1	none
C[C@H](CO)N1C[C@H](C)[C@@H](CN(C)S(C)(=O)=O)Oc2ccc(NS(=O)(=O)c3cn(C)cn3)cc2C1=O	none
CC(C)C1=CC(=NS(=O)(=O)c2cccc([N+](=O)[O-])c2)C=C(C(C)C)C1=O	PfGluPho inh 78 | PfG6PD confirm inactive
O=[N+]([O-])c1ccc(O)c2ncccc12	PfGluPho inh 63 | PfG6PD confirm inactive
CCN(c1ccccc1)S(=O)(=O)c1ccc(C(=O)NC2CCN(Cc3ccccc3)CC2)cc1	none
c1ccc(Cc2nn3c(COc4ccccc4)nnc3s2)cc1	PfGluPho inh 62.5 (no result: H9c2 TAG inh) | PfG6PD confirm inactive
Nc1ccc2c(c1)C(=O)C(=O)c1ccccc1-2	PfGluPho inh 108 | PfG6PD confirm 89 | Diaph ctr 10uM 77 | Diaphorase 30uM 90
CC(OC(=O)Cc1c(F)cccc1Cl)C(=O)NC1CCCCC1C (stereo unspecified)	none
COc1cccc(/C=C2/CCC(CN(C)C)C2=O)c1 (stereo unspecified)	PfGluPho inh 70.0 (no result: A3G deaminase, APOBEC3A inh) | PfG6PD confirm inactive
CCc1cc(C(=O)O)c(NC(=O)c2cc(OC)c(OC)c(OC)c2)s1	none
Cc1nc2cc(NS(=O)(=O)c3cccc4cccnc34)ccc2s1	PfGluPho inh 61 (no result: H9c2 TAG inh) | PfG6PD confirm inactive
O=C(Cc1ccccc1)c1ccccc1C(=O)N1CCCCC1	none (no result: H9c2 TAG inh)
C#CCN(C(=O)Nc1ccccc1)c1ccccc1	none (no result: H9c2 TAG inh)
CCOC(=O)C(Cc1ccc(O)cc1)NC(=O)c1cc2c(cn1)[nH]c1ccccc12 (stereo unspecified)	none (no result: H9c2 TAG inh, PfGluPho inh, H9c2 protect, A3G deaminase, APOBEC3A inh)
CC(=O)OCC1OC(n2c(S)c(C#N)c(-c3ccccc3)c(C#N)c2=O)C(OC(C)=O)C(OC(C)=O)C1OC(C)=O (stereo unspecified)	PfGluPho inh 66.4 (no result: A3G deaminase, APOBEC3A inh) | PfG6PD confirm inactive
O=C1C(=Cc2cccc(O)c2O)SC(=S)N1CCCN1CCOCC1	PfGluPho inh 70 (no result: A3G deaminase, APOBEC3A inh) | PfG6PD confirm 50 | Diaph ctr 10uM inactive | Diaphorase 30uM inactive
OCCCNc1c2c(nc3cc(-c4ccc(Cl)cc4)nn13)CCC2	PfGluPho inh 69.9 | PfG6PD confirm inactive
CC1(C(=O)Nc2ccccc2)CCN1C(=O)C1(c2ccccc2)CC1 (stereo unspecified)	none (no result: PfGluPho inh, A3G deaminase, APOBEC3A inh)
COC(=O)COc1ccccc1/C=C1/NC(=O)NC1=O	none
[O-][N+]1=c2ccc(Nc3ccccc3)cc2=NC12CCCCC2	PfGluPho inh 61 (no result: H9c2 TAG inh, A3G deaminase, APOBEC3A inh) | PfG6PD confirm inactive
CC(C)N(C(=O)c1ccc(Cc2cn(C)c3ccccc23)nc1)C(C)C	none (no result: PfGluPho inh, A3G deaminase, APOBEC3A inh)
Cc1ccc(-c2cnc3c(Nc4cccc(OC(F)(F)C(F)F)c4)nccn23)cc1	none (no result: PfGluPho inh, A3G deaminase, APOBEC3A inh)
COc1cccc(-c2cc(CNC(=O)[C@H]3O[C@@H](n4ccc(N)nc4=O)[C@H](O)[C@@H]3O)no2)c1	none (no result: H9c2 TAG inh, PfGluPho inh, A3G deaminase, APOBEC3A inh)
CCOC(=O)c1c(OCC)[nH]c2c1cc(O)c1ccccc12	PfGluPho inh 69 (no result: H9c2 TAG inh) | PfG6PD confirm 49 | Diaph ctr 10uM inactive | Diaphorase 30uM inactive
CCN(CC)C(=S)SSC(=S)N(CC)CC	PfGluPho inh 66 | PfG6PD confirm 49 | Diaph ctr 10uM inactive | Diaphorase 30uM inactive
Cc1c(Cc2ccc3c(c2)OCO3)sc(NC(=O)c2ccccc2)c1C(N)=O	none
Clc1ccc(-c2cn3cc(Cl)ccc3n2)cc1	PfGluPho inh 72.2 (no result: H9c2 TAG inh) | PfG6PD confirm inactive
Cc1onc(-c2ccccc2)c1C(=O)N/N=C/c1cc(Br)c(O)c(Br)c1	none
